A number with no mark means an inactive call.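 Rule for the calls: active = viability increase at or above a cutoff of the median across tested compounds plus 3 SD (cut at about 8.5% in these data, passing the limit was not always enough); inconclusive = some gains above the cutoff, reason not given; inactive = the rest.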
test: doxorubicin toxicity protection in MRP-1 cells – H69AR cells, CellTiter-Glo, duplicate, MRP-1 activator project, pilot screen (AID 807); conditions: H69AR viability with doxorubicin, CellTiter-Glo luminescence; at 10 µM; active compounds read high;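 note: compound pretreatment 18-22 h then 72 h combined with doxorubicin; 0% = doxorubicin alone and 100% = vehicle without doxorubicin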

Point of comparison: `Cc1[nH]c2ccc(-c3n[nH]c(=S)n3C)cc2c1C`, viability increase 0.84%. Against it:
- O=C(CCCN1C(=O)c2ccccc2C1=O)Nc1ccccc1C(=O)N1CCOCC1 — lower, 0.44%
- COc1cccc(C2CC(=O)N3CN(c4ccccc4F)CSC3=C2C#N)c1 (stereo not given) — lower, -1.76%
- C=CCNc1oc(Cc2cccc3ccccc23)nc1C#N — lower, -3.89%
- O=C(c1ccccc1)c1ccc2nc(N3CCCCC3)c3nncn3c2c1 — lower, -3.48%
- O=C(CSCC(=O)NC1CC1)Nc1ccccc1 — lower, -1.13%
- Cc1ccc(N(C(=O)c2cccs2)C2C=CS(=O)(=O)C2)cc1 (stereo not given) — lower, -2.23%
- COc1ccc(NC(=O)N(Cc2ccc(C)cc2)Cc2ccccn2)c(OC)c1 — lower, -1.9%
- CC(=O)C(C)Oc1ccc2c3c(c(=O)oc2c1)CCCC3 (stereo not given) — lower, 0.37%
- CC(=O)c1c(C)oc(C)c1CSCc1ccc(C(=O)O)o1 — lower, -2.16%
- CCn1c(CNC(=O)C(C)(C)C)nc2ccccc21 — lower, -1.1%
- Cc1cc(C)n(-c2nnc(C)n2/N=C/c2cc(Br)ccc2OCc2ccccc2)n1 — lower, -7.71%
- CCC(=O)Nc1cccc(-c2nnc(SCC(=O)c3ccccc3)n2C)c1 — lower, -1.76%
- O=C(COc1cccc2ccccc12)N1CCN(c2ccccc2)CC1 — higher, 1.21%
- O=C(O)CSc1cccc2cccnc12 — lower, -0.24%
- CN=C1SC(CC(=O)Nc2ccccc2F)C(=O)N1C (stereo not given) — lower, -0.48%
- COc1ccc2[nH]c(C)c(CN3CCC(C)CC3)c(=O)c2c1 — lower, -2.02%
- O=C(OCN1C(=O)c2ccccc2C1=O)c1ccco1 — lower, -2.17%
- O=C1CC(N2CCN(C(c3ccccc3)c3ccccc3)CC2)C(=O)N1 (stereo not given) — lower, -1.16%
- CCN(CC)CCNC(=O)Cn1cnc2sc(C)c(S(=O)(=O)N3CCOCC3)c2c1=O — lower, -1.11%
- COc1ccc(C2CC(c3ccc(F)cc3)Nc3nc(N)nn32)cc1 (stereo not given) — lower, 0.02%
- CCOc1ccccc1C(=O)NC1CCN(Cc2nnnn2C2CCCC2)CC1 — lower, -1.67%
- CCOc1ccc(C(=O)Nc2c3c(nn2-c2ccc(C)cc2)CS(=O)C3)cc1OCC (stereo not given) — lower, -1.84%
- Cc1ccc(-c2nn(C)c(=O)c3ccccc23)cc1CNC(=O)c1ccco1 — lower, -6.36%
- O=C(CNS(=O)(=O)c1ccc(C(=O)N2CCCCC2)cc1)N1CCCCC1 — higher, 0.86%
- CCOC(=O)CON1C(=O)C(C)(C)N(OCC(=O)OCC)C(=O)C1(C)C — lower, -0.75%
- Cc1onc(-c2ccccc2Cl)c1C(=O)OCN1C(=O)c2ccccc2C1=O — lower, -2.89%
- CSC1=NCCN1C(=O)c1cccs1 — lower, 0.08%
- O=C(C1CCC(CNc2c(N3CCCCC3)c(=O)c2=O)CC1)N1CCN(c2ccccn2)CC1 (stereo not given) — lower, -0.36%
- CC1CCCN(c2nc3c(c(=O)[nH]c(=O)n3C)n2Cc2ccccc2Cl)C1 (stereo not given) — lower, -5.4%
- COc1ccc(CC(=O)N2CC3(C)CC2CC(C)(C)C3)cc1OC (stereo not given) — lower, -2.91%
- Cc1cccnc1NC(=O)c1c(O)c2ccccc2n(C)c1=O — lower, -3.77%
- CCN(CC)P1(=O)OC(c2cc(OC)c(OC)c(OC)c2)=Nc2c1c(C)nn2-c1ccccc1 (stereo not given) — lower, -2.38%
- CCOc1ccc(NC(=O)CSc2nnc(Cn3c(=O)sc4ccccc43)n2C)cc1 — lower, -2.49%
- Cc1ccc(N(C(=O)CC2NC(=O)NC2=O)C2(C(=O)NC3CCCC3)CCCCC2)cc1 (stereo not given) — lower, -1.56%
- Cn1c(NC(=O)Cc2ccc(F)cc2)cc(=O)n(C)c1=O — higher, 3.42%
- COc1ccc(C2CC(=O)c3cnc(NC(=O)c4ccccc4)nc3C2)cc1OC (stereo not given) — lower, -3.55%
- Cc1cccc(N2CCN(C(=O)C3CCN(c4nnc(-n5cccc5)s4)CC3)CC2C)c1 (stereo not given) — lower, -1.6%
- O=C(NCc1ccccc1)c1cc(S(=O)(=O)N2CCOCC2)ccc1F — lower, 0.27%
- O=C(CN1C(=O)C2C3C=CC(C3)C2C1=O)Nc1ccc2nccnc2c1 (stereo not given) — lower, -1.76%

Reference: PubChem BioAssay
